The subject of assay [1] is Wnt5a (protein binding on small-molecule microarray). In words: Wnt5a binders on small-molecule microarray, primary screen, biophysical, 635/667 nm fluorescence (AID 1142).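 Also: fluorescence read at 667 nm with signal to noise per printed feature.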 Particulars: 635 nm fluorescence, higher = more signal.
Assay [2] in a line: cell viability in Huh7 cells, primary screen, cytotoxicity control for HCV replication inhibitor project, CellTiter-Glo luminescence, basal, 48 h (AID 1143).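 Also: Huh7 hepatoma cells carrying a hepatitis C replication reporter with no stimulus; test concentration not given here.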 Particulars: Huh7 HCV replicon, higher = more signal, called active from +8 up or from −8 down. In general terms: In ATP-based viability assays light output follows the ATP content of the culture.
Assay [3] can be described thus: P. aeruginosa biofilm formation inhibitors, primary screen, PAO1 strain, BacTiter-Glo luminescence, LB-PBS (AID 1144). Particulars: 12 h, higher = more signal.
The nature of assay [4]: CREB reporter modulators without forskolin, primary screen, cell-based, PC12, CRE-LacZ reporter, unstimulated (AID 1145). Particulars: no forskolin, luminescence, 4.5 h, higher = more signal, called active from +8 up or from −8 down.
Assay [5] can be described thus: CREB reporter modulators under forskolin, primary screen, cell-based, PC12, CRE-LacZ reporter, forskolin-stimulated (AID 1146).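 Also: PC12 cells with 6xCRE LacZ reporter stimulated by forskolin 10 µM; beta-galactosidase reporter signal reflecting CREB driven transcription.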 Particulars: luminescence, 4.5 h, higher = more signal, called active from +8 up or from −8 down.
For assay [6], the target named is Streptavidin (Streptomyces avidinii) (UniProt P22629). Description: streptavidin binders on small-molecule microarray, primary screen, artefact control for SMM compound annotation, biophysical, 635/667 nm fluorescence (AID 1147).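 Also: signal reflects streptavidin binding to arrayed compounds as a control protein.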 Particulars: streptavidin binding, higher = more signal.
A short description of assay [7]: small-molecule binders of probe aInhba, primary screen, biochemical, small-molecule microarray, 635/667 nm fluorescence (AID 1148).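 Also: score merges 667nm spot fluorescence with signal-to-noise for antibody binding to printed compounds.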 Particulars: higher = more signal.
The target of assay [8] is Torsin-1A (Homo sapiens) (UniProt O14656). Description: torsin A binders from cell lysate, primary screen, small-molecule microarray, wild-type, 635/667 nm (AID 1149). Particulars: COS7 hTOR1A-WT lysate, 635 nm fluorescence, higher = more signal.
Assay [9] shares this target. In words: small-molecule binders of mutant TOR1A in lysate, primary screen, cell lysate, small-molecule microarray, COS7 lysate, 635/667 nm fluorescence (AID 1150).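 Also: score pools 667 nm emission and signal to noise measuring lysate protein binding.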 Particulars: COS7 hTOR1A mutant lysate, 635 nm fluorescence, higher = more signal.
Assay [10] deals with Sonic hedgehog protein (Shh). Description: small-molecule binders of Shh protein, primary screen, biochemical, small-molecule microarray, 635/667 nm fluorescence (AID 1151).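 Also: Shh protein binding to compounds spotted on small-molecule microarray slides; score combines spot fluorescence intensity with signal-to-noise across triplicate slides.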 Particulars: small-molecule microarray binding, 635 nm fluorescence; higher = more signal.
Assay [11] in a line: E. coli DRC41 culture turbidity changes, primary screen, E. coli filamentation inducer project, strain DRC41, OD650, 48 h (AID 1152).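 Also: E. coli MC1000 strain DRC41 lacking acrAB efflux pump and sulA.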 Particulars: E. coli DRC41 (acrAB sulA), higher = more signal, called active from +8 up or from −8 down.
A short description of assay [12]: small-molecule binders of probe aLefty1, primary screen, biochemical, small-molecule microarray, 635/667 nm fluorescence (AID 1153).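 Also: score merges spot fluorescence with signal-to-noise ratio from the scanned slide images.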 Particulars: higher = more signal.
Assay [13] in a line: PSAC antagonists in infected red cells, primary screen, cell-based, P. falciparum Indochina, OD700, 1 h (AID 1154). Particulars: P. falciparum Indochina infected RBC osmotic lysis, higher = more signal, called active from +8 up or from −8 down.
A short description of assay [14]: PSAC antagonists in infected red cells, primary screen, cell-based, P. falciparum Indochina, OD700, 2 h (AID 1155).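 Also: lysis reports solute entry through the parasite surface anion channel PSAC; channel blockers reduce lysis of infected cells.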 Particulars: P. falciparum Indochina infected erythrocytes, osmotic lysis OD700; higher = more signal, called active from +8 up or from −8 down.
Assay [15] is described as follows: osmotic lysis modulators in infected erythrocytes, primary screen, PSAC antagonist project, cell-based, P. falciparum Indochina, OD700, 3 h (AID 1156). Particulars: higher = more signal, called active from +8 up or from −8 down.
Assay [16] is described as follows: PSAC antagonists in infected red cells, primary screen, cell-based, P. falciparum Indochina, OD700, 18 h (AID 1157). Particulars: P. falciparum Indochina infected erythrocytes, osmotic lysis OD700, 18 h; higher = more signal, called active from +8 up or from −8 down.
The nature of assay [17]: modulators of S6 phosphorylation in cells, primary screen, cell-based, A549, cytoblot, luminescence, serum-stimulated (AID 1158).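 Also: serum-stimulated A549 lung adenocarcinoma cells; signal is phosphorylated S6 detected by cytoblot immunostaining with HRP secondary.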 Particulars: A549 phospho-S6 cytoblot, 5 h, higher = more signal.
Assay [18] has as its target NADPH oxidase 2 (Homo sapiens) (UniProt P04839). In words: NOX2-dependent H2O2 signal modulators, primary screen, NOX inhibitor project, cell-based, HEK293-NOX2, PMA-stimulated, Amplex Red fluorescence (AID 1159). Also: test concentration not given here. Particulars: 45 min, higher = more signal, called active from +8 up or from −8 down.
For assay [19], the target named is NADPH oxidase 4 (Homo sapiens) (UniProt Q9NPH5). In words: NOX4-dependent H2O2 signal modulators, primary screen, NOX inhibitor project, cell-based, HEK293-NOX4, tetracycline-induced, Amplex Red fluorescence (AID 1160). Particulars: 45 min, higher = more signal, called active from +8 up or from −8 down.
The target in assay [20] is NADPH oxidase 5 (Homo sapiens) (UniProt Q96PH1). Description: NOX5-dependent H2O2 signal modulators, primary screen, NOX inhibitor project, cell-based, HEK293-NOX5, Amplex Red fluorescence (AID 1161). Particulars: HEK293-NOX5, ionomycin, 45 min, higher = more signal.

Activity calls are given as the source filed them. Unless noted, no rule for the calls is given here.

Chain of NADPH oxidase 4 (Homo sapiens) (Q9NPH5 whole entry, looked up): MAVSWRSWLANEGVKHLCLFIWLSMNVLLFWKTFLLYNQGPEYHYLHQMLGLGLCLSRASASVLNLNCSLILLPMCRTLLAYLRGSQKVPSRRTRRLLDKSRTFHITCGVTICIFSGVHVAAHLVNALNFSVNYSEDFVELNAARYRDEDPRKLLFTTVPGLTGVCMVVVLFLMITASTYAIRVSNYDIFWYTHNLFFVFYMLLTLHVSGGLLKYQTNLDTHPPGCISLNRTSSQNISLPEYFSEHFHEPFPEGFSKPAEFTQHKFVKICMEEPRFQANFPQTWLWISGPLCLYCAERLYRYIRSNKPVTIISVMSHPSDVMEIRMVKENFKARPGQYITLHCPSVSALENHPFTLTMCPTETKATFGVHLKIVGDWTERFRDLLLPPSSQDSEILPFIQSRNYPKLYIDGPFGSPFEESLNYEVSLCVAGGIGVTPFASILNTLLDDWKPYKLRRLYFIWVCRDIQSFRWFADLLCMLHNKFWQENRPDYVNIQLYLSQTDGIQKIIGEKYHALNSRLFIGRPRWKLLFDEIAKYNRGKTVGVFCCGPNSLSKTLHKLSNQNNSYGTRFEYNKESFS
Chain of Streptavidin (Streptomyces avidinii) (P22629 whole entry, looked up): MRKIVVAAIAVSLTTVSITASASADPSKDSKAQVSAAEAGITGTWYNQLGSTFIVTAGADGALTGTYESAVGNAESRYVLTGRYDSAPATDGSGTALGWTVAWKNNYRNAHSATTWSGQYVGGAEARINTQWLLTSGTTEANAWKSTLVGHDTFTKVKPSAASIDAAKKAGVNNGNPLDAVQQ
Chain of Torsin-1A (Homo sapiens) (O14656 whole entry, looked up): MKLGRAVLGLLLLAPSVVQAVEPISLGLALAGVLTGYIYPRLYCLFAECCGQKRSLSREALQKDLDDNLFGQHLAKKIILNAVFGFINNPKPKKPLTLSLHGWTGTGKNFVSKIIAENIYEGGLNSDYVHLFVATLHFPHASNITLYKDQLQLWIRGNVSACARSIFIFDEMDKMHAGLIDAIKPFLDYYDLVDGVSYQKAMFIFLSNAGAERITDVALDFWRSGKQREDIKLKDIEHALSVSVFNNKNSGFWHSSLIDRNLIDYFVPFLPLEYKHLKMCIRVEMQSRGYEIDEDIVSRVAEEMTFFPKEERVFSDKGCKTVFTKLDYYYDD
Chain of NADPH oxidase 5 (Homo sapiens) (Q96PH1 whole entry, looked up): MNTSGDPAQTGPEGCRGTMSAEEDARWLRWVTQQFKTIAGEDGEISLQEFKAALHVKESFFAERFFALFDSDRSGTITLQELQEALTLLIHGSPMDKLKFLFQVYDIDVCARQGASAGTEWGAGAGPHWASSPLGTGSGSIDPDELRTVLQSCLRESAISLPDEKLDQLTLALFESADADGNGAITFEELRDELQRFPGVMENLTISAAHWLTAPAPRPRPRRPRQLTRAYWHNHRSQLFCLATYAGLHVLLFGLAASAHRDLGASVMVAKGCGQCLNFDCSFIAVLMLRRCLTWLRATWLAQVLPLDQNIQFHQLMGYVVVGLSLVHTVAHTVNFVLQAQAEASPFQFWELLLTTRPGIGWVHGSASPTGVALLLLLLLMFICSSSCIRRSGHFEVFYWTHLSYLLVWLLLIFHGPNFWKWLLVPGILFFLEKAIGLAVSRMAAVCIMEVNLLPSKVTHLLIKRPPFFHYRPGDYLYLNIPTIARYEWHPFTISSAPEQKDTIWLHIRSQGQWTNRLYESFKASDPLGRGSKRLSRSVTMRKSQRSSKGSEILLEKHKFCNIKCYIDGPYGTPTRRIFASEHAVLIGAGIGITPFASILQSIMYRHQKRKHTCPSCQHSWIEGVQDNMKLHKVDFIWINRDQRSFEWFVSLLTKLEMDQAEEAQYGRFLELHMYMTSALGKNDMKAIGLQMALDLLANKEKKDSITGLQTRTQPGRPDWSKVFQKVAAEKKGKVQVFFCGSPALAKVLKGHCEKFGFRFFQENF
Chain of NADPH oxidase 2 (Homo sapiens) (P04839 whole entry, looked up): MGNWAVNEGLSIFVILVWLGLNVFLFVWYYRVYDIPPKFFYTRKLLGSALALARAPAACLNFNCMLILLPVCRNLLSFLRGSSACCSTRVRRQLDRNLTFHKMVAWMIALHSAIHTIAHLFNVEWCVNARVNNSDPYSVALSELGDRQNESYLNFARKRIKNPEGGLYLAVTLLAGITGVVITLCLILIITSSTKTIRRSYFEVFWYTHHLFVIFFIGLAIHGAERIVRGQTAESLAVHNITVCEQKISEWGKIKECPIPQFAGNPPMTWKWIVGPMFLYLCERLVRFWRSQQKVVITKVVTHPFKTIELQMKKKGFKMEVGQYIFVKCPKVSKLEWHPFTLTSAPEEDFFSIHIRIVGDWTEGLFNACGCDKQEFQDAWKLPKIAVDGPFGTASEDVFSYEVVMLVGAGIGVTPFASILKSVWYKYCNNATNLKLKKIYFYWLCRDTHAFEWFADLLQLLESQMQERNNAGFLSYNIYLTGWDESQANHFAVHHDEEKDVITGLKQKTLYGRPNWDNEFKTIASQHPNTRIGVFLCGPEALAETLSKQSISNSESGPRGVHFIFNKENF

In the case of `COC(=O)[C@@]1(Cc2ccc(F)cc2)[C@H]2c3cc(C(=O)N(C)C)n(CCc4ccc(OC)c(Br)c4)c3C[C@H]2CN1C(=O)c1ccccc1`, the composite z-score in [1] is 1.88; in assay [6] it was 0.221; in assay [7], 0.925; with Torsin-1A (Homo sapiens) [8] it was 0.005; with Torsin-1A (Homo sapiens) [9], 0.741; in assay [10] it was -1.09. The composite z-score in assay [12] is 1.32. In addition, the z-score in [2] was -4.65 (inactive); in [3], 0.167 (inactive); in [4], 17.2 (active); in assay [5], 124 (active); in assay [11], -1.75 (inactive); in [13], 1.89 (inactive). Besides, the z-score in [14] was -1.04 (inactive); in [15], 0.746 (inactive); in assay [16], -1.96 (inactive); in [17], 1.24; in [18], -3.62 (inactive); in [19], -3.99 (inactive). The z-score in assay [20] was -4.26.
`O=C1CS(=O)(=O)C(c2cccc([N+](=O)[O-])c2)N1c1ccccc1` (stereo not given): the composite z-score came to 0.388 in assay [1]; 0.392 in assay [6]; 1.03 in assay [7]; 0.909 with Torsin-1A (Homo sapiens) [8]; 0.655 in the assay with Torsin-1A (Homo sapiens) [9]; 0.781 in [10]. This compound also showed a composite z-score in assay [12] of 0.683. The z-score was -1.67 (inactive) in [2]; -1.16 (inactive) in assay [3]; -0.231 (inactive) in assay [4]; -1.44 (inactive) in [5]; 2.48 (inactive) in assay [11]; -0.625 (inactive) in [13]. Also, the z-score in assay [14] was -1.38 (inactive); in assay [15] it was -0.903 (inactive); in [16], -1.68 (inactive); in assay [17], 1.93; in [18] it was 0.227 (inactive); in [19] it was 0.38 (inactive). In addition, the z-score in assay [20] worked out at 1.79.
For `COCC(=C=CC[C@H](O)c1ccc(OCCO)cc1)CCO`, the composite z-score in assay [1] was 0.0048; in assay [6], -0.407; in [7], 0.138; with Torsin-1A (Homo sapiens) [8], 1.91; with Torsin-1A (Homo sapiens) [9] it was 0.911; in [10], 1.96. The composite z-score in [12] came out at 0.0774. For the same compound, the z-score is 0.287 (inactive) in [2]; 0.163 (inactive) in [3]; 2.44 (inactive) in assay [4]; -0.419 (inactive) in assay [5]; 0.367 (inactive) in assay [11]; 9.25 (active) in [13]. Besides, the z-score in [14] was 1.02 (inactive); in [15], 0.934 (inactive); in assay [16], 0.381 (inactive); in [17], -0.439; in [18], 1.03 (inactive); in [19] it was 0.57 (inactive). In [20], this compound had a z-score of -0.704.
As for `CC(C)[Si](C#CCCCC#N)(O[C@H](c1ccccc1)c1cn(Cc2ccccc2)nn1)C(C)C`, the composite z-score in [1] is 0.125; in [6], 0.62; in assay [7], -0.157; in the assay with Torsin-1A (Homo sapiens) [8], 0.148; with Torsin-1A (Homo sapiens) [9], 0.194; in [10], 0.531. Also, the composite z-score in [12] is -0.253. Moreover, the z-score in assay [2] is -0.507 (inactive); in assay [3], -0.319 (inactive); in [4] it was 0.773 (inactive); in [5] it was -0.0473 (inactive); in assay [11], 1.99 (inactive); in [13] it was 1.05 (inactive). In addition, the z-score in [14] was 0.0907 (inactive); in assay [15], 0.866 (inactive); in [16], 0.137 (inactive); in [17], 0.249; in assay [18], -0.502 (inactive); in assay [19], 0.912 (inactive). The compound also registered a z-score in assay [20] of 0.536.
As to `COC(=O)[C@@]1(Cc2ccc(OC)cc2)[C@H]2c3cc(C(=O)N4CCCC4)n(CCc4c[nH]c5ccc(OC)cc45)c3C[C@H]2CN1C(=O)c1ccccc1`, the composite z-score in [1] is 0.411; in assay [6], 1.5; in assay [7], 0.35; in the assay with Torsin-1A (Homo sapiens) [8], -0.0701; in the assay with Torsin-1A (Homo sapiens) [9], 0.327; in assay [10], -0.565. Besides, in [12], the composite z-score worked out at 0.894. For the same compound, the z-score in assay [2] is -3.16 (inactive); in assay [3], 0.717 (inactive); in assay [4], 0.201 (inactive); in assay [5] it was -0.715 (inactive); in assay [11], -1.61 (inactive); in assay [13] it was 4.25 (inactive). The z-score in assay [14] was 0.71 (inactive); in [15], 1.42 (inactive); in [16], 1.57 (inactive); in assay [17] it was 0.0592; in assay [18] it was 0.547 (inactive); in assay [19] it was 1.14 (inactive). Besides, the z-score in assay [20] is 1.38.

The values are drawn from PubChem BioAssay.
